Assay results taken from PubChem BioAssay.
Where “and” joins values, the source holds several entries; their conditions need not be identical. Identical values can stand only once. Calls of active or inactive are those of the source. Unless noted, no stated cut-off is given here; in the data, active means inhibition above about 80%; inactive means the rest.

Tests used:
[1] = BT084 cell growth, single and combined drugs, ICGC_MB145, cisplatin and BGB IC40 combos (AID 1671461); details: BT084 medulloblastoma cells, drug combinations, stronger effect = higher value;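 further: cells exposed to drugs for 96 hours; 0% = vehicle DMSO and 100% = high DMSO full killing control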
[2] = RCMB18 cell growth, single agent and combined, cisplatin and BGB IC40 combos (AID 1671462); details: RCMB18 medulloblastoma cells, stronger effect = higher value;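 further: cells exposed to compound for four days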
[3] = CRL1545 cell growth, single agent and combined, cisplatin and BGB IC20 combos (AID 1671464); details: CRL1545 osteosarcoma cells, stronger effect = higher value;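 further: cells exposed to compound for 96 hours before readout; 0% = vehicle DMSO and 100% = high DMSO killing control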
[4] = viability loss with induced miR-34 in A549 – imaging, A549 dox-inducible miR-34, nuclei and caspase counts, primary screen (AID 1347080;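 active means compounds whose cell count with miR-34 switched on is under 0.7 times the count with it off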); details: A549 miR-34 inducible, Hoechst nuclei count, 48 h
[5] = MELAS cybrid and Rieske KO viability enhancers – cell-based, MELAS cybrids, Rieske KO mouse fibroblasts, CellTiter-Glo, primary screen (AID 1508586;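 active means mean z-score across replicates of 1.96 or higher in either the MELAS or the Rieske mutant cell line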;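 further: z relative to plate mean and SD of compound and empty wells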); details: low glucose
[6] = growth inhibition, single agent or in combination, cell-based, chromothripsis tumors, cisplatin or BGB combos (AID 1671449); details: LFS_MB_P medulloblastoma cells;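 further: cells exposed for 96 hours; 0% = vehicle DMSO and 100% = killing by high DMSO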
[7] = growth inhibition, single agent and combos, cell-based, chromothripsis tumors, cisplatin or BGB combos (AID 1671450); details: HDN33 neuroblastoma cells, stronger effect = higher value;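 further: cells exposed to compound for four days; 0% = vehicle DMSO and 100% = cell killing by high DMSO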
[8] = growth inhibition, single agents and combos, ICB984, cell-based, cisplatin or BGB combos, synergistic combos for chromothripsis tumors (AID 1671451; call rule not given here;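 further: cells exposed for 96 hours before readout; 0% = vehicle DMSO and 100% = killing by high DMSO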); details: ICB984 medulloblastoma cells, drug combinations, stronger effect = higher value
[9] = growth inhibition, single agents and combos, LFS_MB_1R, cell-based, cisplatin or BGB combos, synergistic combos for chromothripsis tumors (AID 1671452); details: LFS_MB_1R medulloblastoma cells, stronger effect = higher value;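 further: cells exposed for 96 hours before readout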
[10] = growth inhibition, single agents and combos, HTB85, cell-based, BGB or cisplatin IC20 combos, synergistic combos for chromothripsis tumors (AID 1671453); details: HTB85 osteosarcoma cells, drug combinations, stronger effect = higher value;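 further: cells exposed for 96 hours before readout; 0% = vehicle DMSO and 100% = high DMSO killing control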
[11] = growth inhibition, single agents and combos, CRL2098, cell-based, BGB or cisplatin IC20 combos, synergistic combos for chromothripsis tumors (AID 1671454); details: CRL2098 osteosarcoma cells, drug combinations, stronger effect = higher value;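 further: cells exposed for 96 h before readout; 0% = vehicle DMSO and 100% = killing by high DMSO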
[12] = growth inhibition, single agents and combos, HD-MB03, cell-based, BGB or cisplatin IC20 combos, synergistic combos for chromothripsis tumors (AID 1671455; in the data active means inhibition above about 83%;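 further: 0% = vehicle DMSO and 100% = high DMSO as cytotoxic control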); details: HD-MB03 medulloblastoma cells, stronger effect = higher value
[13] = growth inhibition, single agents and combos, UWB1.289, cell-based, BGB or cisplatin combos, synergistic combos for chromothripsis tumors (AID 1671456); details: UWB1.289 ovarian carcinoma cells, stronger effect = higher value;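 further: cells exposed to compound for four days; 0% = vehicle DMSO and 100% = killing by high DMSO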
[14] = growth inhibition, single agents and combos, LFS_MB_2R, cell-based, cisplatin combos, synergistic combos for chromothripsis tumors (AID 1671457); details: LFS_MB_2R medulloblastoma cells, stronger effect = higher value;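 further: cells exposed to compound for four days before readout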
[15] = growth inhibition, MDA-MB-436, cell-based, BGB or cisplatin combos, synergistic combos for chromothripsis tumors (AID 1671458; call rule not given here;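 further: cells exposed for 96 hours; 0% = vehicle DMSO and 100% = killing by high DMSO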); details: MDA-MB-436 breast carcinoma growth inhibition, drug combinations, stronger effect = higher value
[16] = UWB1.289_BRCA1 ovarian cancer growth, cell-based, BGB or cisplatin combinations (AID 1671459); details: UWB1.289 BRCA1 ovarian carcinoma, drug combinations, stronger effect = higher value
[17] = drug combination toxicity in non-malignant astrocytes – cell-based, BGB or cisplatin IC20 combos, cytotoxicity control for chromothriptic childhood tumor combination screen (AID 1671460); details: Human astrocytes, viability inhibition, drug combinations, at 0.5 µM, stronger effect = higher value;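 further: cells exposed to compounds for 96 hours before viability readout; 0% = vehicle and 100% = killing control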
[18] = cisplatin combination, at 0.5 µM
[19] = measured here: BGB IC40 combination 0.05 uM, at 0.05 µM
[20] = measured here: BGB IC40 combination, at 0.05 µM
[21] = measured here: combination with cisplatin, at 0.5 µM
[22] = measured here: with BGB IC20 combination, at 0.5 µM
[23] = measured here: with cisplatin IC20 combination, at 0.5 µM
[24] = measured here: combination with BGB IC40, at 0.05 µM
[25] = measured here: combination with cisplatin, at 5 µM

Nc1ccn(C2OC(CO)C(O)C2(F)F)c(=O)n1 (stereo not drawn)
inhibition [1, 18]: 30.6% and 26.6% and 14.1%
inhibition ([1]; cisplatin combination, at 5 µM): 52.1% and 55.8% and 69.2%
inhibition [1, 19]: -18.1% and -16.5% and -27.6%
inhibition ([1]; single agent, at 5 µM): 11.1% and 16.6% and 14.7%
inhibition ([2]; at 0.5 µM): 5.91% (inactive) and 3.99% (inactive) and 14.1% (inactive)
inhibition ([2]; cisplatin combo, at 5 µM): 85.9% and 82.9%
inhibition [2, 20]: -10.4% and -39% and -30%
inhibition [2, 21]: 68.2% and 64.5% and 57.4%
inhibition ([2]; single agent, at 5 µM): 10.1% and 16.5% and 18.8%
inhibition ([3]; at 0.5 µM): 65.3% (inactive) and 70.4% (inactive) and 61.5% (inactive)
inhibition [3, 22]: 73.4% and 66.6% and 67.9%
inhibition [3, 23]: 61.3% and 72.3% and 57.7%
inhibition ([3]; single agent, at 0.05 µM): 71.8% and 61.1% and 53.4%
inhibition ([3]; single agent, at 5 µM): 87.7% and 91.1% and 81.7%

CCCCN(Cc1ccc(C(=O)NO)cc1)C(=O)Nc1ccccc1
fold change ([4]; stronger effect = lower value, cell number ratio, induced over uninduced): 0.983 (inactive)
fold change ([4]; measured here: relative caspase fold change +Dox/-Dox): 0.418
cell count ([4]; measured here: total cells with miR-34 induction, stronger effect = lower value): 4530
cell count ([4]; measured here: total cells without miR-34 induction): 4600
z-score ([5]; MELAS cybrid survival, CellTiter-Glo 48 h, stronger effect = higher value): -0.565 (inactive)
z-score ([5]; Rieske KO mouse fibroblast survival, CellTiter-Glo 72 h): 1.2
inhibition ([6]; at 0.5 µM, stronger effect = higher value): -20% (inactive) and -3.97% (inactive)
inhibition ([6]; measured here: combination with BGB IC20, at 0.005 µM): -3.67% and 7.55%
inhibition ([6]; measured here: combination with BGB IC40, at 0.005 µM): 4.04% and -3.84%
inhibition [6, 24]: 40.8% and 5.09%
inhibition ([6]; measured here: combination with cisplatin, at 0.5 µM, stronger effect = higher value): -30.1% and 27.1%
inhibition ([6]; measured here: combination with cisplatin, at 5 µM, stronger effect = higher value): 80.5% and 81.8%
inhibition ([7]; BGB combo, at 5 µM): 53.8% and 40.9%
inhibition ([7]; at 0.5 µM): 23.8% (inactive) and 15.6% (inactive)
inhibition ([7]; cisplatin combo, at 5 µM): 52.4% and 49.4%
inhibition [7, 22]: 24.6% and 6.38%
inhibition [7, 23]: 17.1% and 28%
inhibition ([7]; single agent, at 5 µM): 52.1% and 51.6%
inhibition ([8]; BGB IC20 combo, at 0.005 µM): -10.6% and 8.62%
inhibition ([8]; BGB IC40 combo, at 0.005 µM): -48.5% and 3.88%
inhibition ([8]; BGB IC40 combo, at 0.05 µM): 19.3% and 30.6%
inhibition ([8]; at 0.5 µM): -22.3% (inactive) and 1.78% (inactive)
inhibition ([8]; cisplatin combo, at 0.05 µM): 16.1% and 28.6%
inhibition ([8]; cisplatin combo, at 0.5 µM): -41.9% and 10.4%
inhibition ([8]; cisplatin combo, at 5 µM): -6.73% and -20.8%
inhibition ([8]; measured here: 5 uM single agent, at 5 µM): -6.18% and 2.93%
inhibition ([9]; at 0.5 µM): -0.52% (inactive) and 4.37% (inactive)
inhibition [9, 24]: -26.5% and -6.78%
inhibition [9, 21]: 3.43% and 2.01%
inhibition [9, 25]: 21.2% and 8.3%
inhibition ([10]; at 0.5 µM): 19.9% (inactive) and 9.96% (inactive)
inhibition ([10]; measured here: with BGB IC20, at 0.5 µM): 8.29% and 2.56%
inhibition ([10]; measured here: with BGB IC20, at 5 µM): 37.9% and 32.7%
inhibition ([10]; measured here: with cisplatin IC20, at 0.5 µM): 24.2% and 15.2%
inhibition ([10]; measured here: with cisplatin IC20, at 5 µM): 61.3% and 51.1%
inhibition ([10]; single agent, at 5 µM): 64% and 41.2%
inhibition ([11]; at 0.5 µM): -11.3% (inactive) and -33.3% (inactive)
inhibition ([11]; measured here: combination with BGB at IC20, at 0.5 µM): 5.14% and -65%
inhibition ([11]; measured here: combination with cisplatin at IC20, at 0.5 µM): 14.3% and -15.5%
inhibition ([12]; at 0.5 µM): 14.8% (inactive) and 3.61% (inactive)
inhibition ([12]; measured here: combo with BGB at IC20, at 0.5 µM): 8.17% and 6.08%
inhibition ([12]; measured here: combo with cisplatin at IC20, at 0.5 µM): 19.9% and -1.69%
inhibition ([13]; at 0.5 µM): 11.9% (inactive) and 3.45% (inactive)
inhibition ([13]; measured here: inhibition with BGB combination, at 0.05 µM): 1.66% and 3.63%
inhibition ([13]; measured here: inhibition with cisplatin combination, at 0.05 µM): -1.43% and -3.86%
inhibition ([14]; at 0.5 µM): -2.85% (inactive) and 5.34% (inactive)
inhibition [14, 21]: 10.6% and 13.6%
inhibition [14, 25]: 66.3% and 45%
inhibition ([15]; at 0.5 µM): 2.63% (inactive) and 5.38% (inactive)
inhibition ([15]; measured here: BGB combination, at 0.5 µM): -2.67% and 11.6%
inhibition ([15]; measured here: BGB combination, at 5 µM): 10.7% and 17.3%
inhibition ([15]; measured here: cisplatin combination, at 0.5 µM): 0.872% and -0.512%
inhibition ([15]; measured here: cisplatin combination, at 5 µM): 26% and 22.1%
inhibition ([16]; BGB combination, concentration series, at 5 µM): 53.9% and 55%
inhibition ([16]; at 0.5 µM): 11.3% (inactive) and 5.83% (inactive)
inhibition ([16]; cisplatin combination, concentration series, at 5 µM): 64.1% and 65%
inhibition [17]: 12.4% (inactive) and -2.38% (inactive)
inhibition ([17]; measured here: combo with BGB IC20): 32.5% and 11.7%
inhibition ([17]; measured here: combo with cisplatin IC20): 10.7% and -23.3%
inhibition ([1]; at 0.5 µM): 4.6% (inactive) and 18.3% (inactive)
inhibition [1, 18]: 19.3% and 17.8%
inhibition ([1]; cisplatin combination, at 5 µM): 71.8% and 68.9%
inhibition [1, 19]: -5.38% and 25.6%
inhibition ([1]; single agent, at 5 µM): 45.6% and 57.8%
inhibition ([2]; at 0.5 µM): 12.4% (inactive) and 19.2% (inactive)
inhibition ([2]; cisplatin combo, at 5 µM): 43.7% and 48.5%
inhibition [2, 20]: -4.7% and 0.072%
inhibition [2, 21]: 39% and 19%
inhibition ([2]; single agent, at 5 µM): 15.2% and 39.4%
inhibition ([3]; at 0.5 µM): -6.16% (inactive) and 6.99% (inactive)
inhibition [3, 22]: -21.4% and 15.9%
inhibition [3, 23]: 1.44% and 0.349%
inhibition ([3]; single agent, at 0.05 µM): -0.576% and -13%
inhibition ([3]; single agent, at 5 µM): 32.4% and 24.1%
